Assay [1] is described as follows: P. berghei load reduction in hepatocytes – cell-based, HepG2, luciferase luminescence, HepG2 viability, primary screen (AID 624349; in the data active means parasite load remaining mostly below about 12%, no sharp cut-off; inactive means mostly above about 10%;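 further: 100% = mean of DMSO negative control wells on the same plate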). Particulars: P. berghei liver stage in HepG2, luciferase luminescence, concentration not given here; parasite load remaining: stronger effect = lower value; viability: measured here: HepG2 viability without parasites.
Assay [2] in a line: Wnt pathway potentiators raising nuclear beta-catenin – imaging, WNT3A-conditioned medium, mouse C2C12, NPC library, primary screen (AID 1117326; in the data active means nuclear beta-catenin stimulation mostly above about 4.2%, no sharp cut-off; inactive means mostly below about 10%). Particulars: stronger effect = higher value.
A short description of assay [3]: stimulators of insulin release from INS-1E, primary screen, cell-based, 5 mM glucose, NPC library (AID 1117329;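 active means compound raises insulin release from rat beta cells at 5 mM glucose, no numeric limit stated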). Particulars: rat INS-1E insulin secretion, at 10 µM, stronger effect = higher value.
A short description of assay [4]: growth inhibition of GSK3B-pretreated HCT116 cells – cell-based, CellTiter-Glo, 0.2 to 20 µM (AID 1117336;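 active means compounds lowering colon cancer cell viability after pretreatment blocking the GSK3B kinase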). The following applies: HCT116 viability after GSK3B inhibitor, at 20 µM, stronger effect = higher value. (ATP-based viability assays read luminescence as a measure of living cells.)
A short description of assay [5]: inhibition of endothelial tube formation, primary screen, imaging, VEGF stimulated, CD31 staining, tube area, NPC library (AID 1117340;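 active means compound that reduces growth-factor-driven endothelial tube area in a mixed cell culture, no cutoff stated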). The following applies: VEGF-stimulated ADSC/ECFC co-culture, at 10 µM, stronger effect = higher value.
Assay [6] can be described thus: GLP1 release stimulators, primary, NCI-H716, NPC library (AID 1117341;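 active means compound raises GLP1 secretion from the human gut endocrine cells, with no numeric limit stated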). The following applies: NCI-H716 cells, at 10 µM, stronger effect = higher value.
The nature of assay [7]: HCT116 colon cancer cell growth inhibition, primary screen, CellTiter-Glo luminescence, NPC library (AID 1117342;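 active means compounds that lower survival of HCT116 colon cancer cells in the luminescence readout, no numeric limit stated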). Particulars: at 20 µM (top of the series).
A short description of assay [8]: reduced SW480 viability measured with CellTiter-Glo, NPC library, primary (AID 1117343;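 active means compounds that lower viability of the colon cancer cells in the luminescence readout, with no numeric limit stated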). The following applies: CellTiter-Glo luminescence; at 20 µM (top of the series) unless noted.
The nature of assay [9]: NPC library primary testing for decreased DLD-1 cell viability via CellTiter-Glo (AID 1117346;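 active means compounds that lower survival of DLD-1 colon cancer cells in the luminescence readout, no cutoff given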). Particulars: DLD-1 viability, CellTiter-Glo luminescence; at 20 µM (top of the series).
For assay [10], the system named is Aerobactin synthetase IucA (Klebsiella pneumoniae). Nature of the assay: inhibition of K. pneumoniae IucA enzyme – biochemical, Tocris library, absorbance (AID 1345561; call rule not given here;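 further: 100% = enzyme without compound and 0% = no enzyme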). Particulars: purified IucA enzyme assay, absorbance (OD) read-out; stronger effect = lower value;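 tested at 8 µM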.
Assay [11] can be described thus: viability loss with induced miR-34 in A549 – imaging, A549 dox-inducible miR-34, nuclei and caspase counts, primary screen (AID 1347080). Particulars: A549 miR-34 inducible, Hoechst nuclei count, 48 h.
The nature of assay [12]: MELAS cybrid and Rieske KO viability enhancers – cell-based, MELAS cybrids, Rieske KO mouse fibroblasts, CellTiter-Glo, primary screen (AID 1508586;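 active means mean z-score across replicates of 1.96 or higher in either the MELAS or the Rieske mutant cell line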;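 further: z relative to plate mean and SD of compound and empty wells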). Particulars: low glucose.
The nature of assay [13]: galactose survival enhancers in mitochondrial complex I cybrids – cell-based, galactose medium, ATP luminescence, primary screen (AID 1645843;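 active means z-score of at least 1.8 in each of two replicates, scored against plate mean and spread of sample wells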;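 further: positive z means more ATP and so rescue of galactose-driven cybrid death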). The following applies: complex I mutant cybrid cells, 72 h, stronger effect = higher value.
The nature of assay [14]: viability loss in pontine glioma line – cell-based, SU-DIPG-XVII, MIPE5.0, CellTiter-Glo, qHTS, dose response (AID 1347060; cut-off not given, nearly all actives have AC50 up to about 26 µM). The following applies: CellTiter-Glo ATP luminescence.
The nature of assay [15]: growth inhibition of DIPG cells – cell-based, MIPE5.0 library, qHTS (AID 1347068; cut-off not given, nearly all actives have IC50 up to about 30 µM). Particulars: SU-DIPG-XXV viability. On the technique in general: In qHTS, concentration-response curves come from the screen itself.
Where [16] appears, read: stronger effect = lower value, cell number ratio, induced over uninduced.
The mark [17] stands for this setting: measured here: relative caspase fold change +Dox/-Dox.
Where [18] appears, read: measured here: total cells with miR-34 induction, stronger effect = lower value.
Where [19] appears, read: measured here: total cells without miR-34 induction.
[20] abbreviates: MELAS cybrid survival, CellTiter-Glo 48 h, stronger effect = higher value.
Setting [21] is: Rieske KO mouse fibroblast survival, CellTiter-Glo 72 h.

Several values for one entry are separate records, joined by “and”; a condition that tells them apart may be missing. Equal values may be shown once. Records with an inconclusive call do not appear. Some compounds were tested as several samples or in several runs, with calls that do not always agree. Activity calls are given as the source filed them.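 How the source made its calls, unless noted: active means compounds whose cell count with miR-34 switched on is under 0.7 times the count with it off; inactive means the rest.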

In the case of `CC(C)C(=O)c1c(C(C)C)nn2ccccc12`, the parasite load remaining in [1] was 83.4% (inactive). The viability (in general, the share of living cells, or the viability signal relative to a control) in assay [1] stood at 97%. Moreover, the nuclear beta-catenin stimulation in assay [2] (at 10 µM) was -0.8% (inactive); in assay [2] (stimulation, at 2 µM), 0.4%. For the same compound, the insulin secretion stimulation in [3] was 24.5% (active). Further, in [4], the viability decrease was 39.4% (inactive). For the same compound, the tube area decrease in assay [5] was -13.6% (inactive). In addition, the GLP1 secretion stimulation in assay [6] is 3.4% (inactive). Moreover, in assay [7], the inhibition of viability was 31.8% (inactive). The viability decrease (inhibition) in [8] is 5% (inactive); in assay [9] it was 1.8% (inactive). In addition, the remaining activity (commonly the signal under treatment as a percentage of the control signal) in assay [10] was 110% (inactive). Also, the fold change is 1.02 (inactive) and 0.934 (inactive) and 0.944 (inactive) in assay [11] (setting [16]); 0.854 and 0.782 and 0.951 in [11] (setting [17]). The cell count in [11] (setting [18]) was 9930 and 7850 and 8420; in assay [11] (setting [19]), 9700 and 8400 and 8930. Moreover, the z-score in assay [12] (setting [20]) is 1.07 (inactive) and 0.83 (inactive); in assay [12] (setting [21]), -0.15 and -1.19; in [13] it was 0.105 (inactive) and -0.07 (inactive) and 0.255 (inactive).
In the case of `CCc1cc(Cl)c(OC)c(C(=O)NC[C@@H]2CCCN2CC)c1O`, in [1], the parasite load remaining was 103% (inactive). The viability in assay [1] amounted to 87.5%. For the same compound, the nuclear beta-catenin stimulation in [2] (at 10 µM) was 4.5% (inactive); in [2] (stimulation, at 2 µM) it was 1.7%. Also, the insulin secretion stimulation in [3] was 5.2% (inactive). Further, the viability decrease in assay [4] is -86.7% (inactive). The tube area decrease in assay [5] was 2.8% (inactive). Further, in [6], the GLP1 secretion stimulation was 5.8% (inactive). Besides, in assay [7], the inhibition of viability was 51.9% (active). Also, the viability decrease (inhibition) is 58.3% (active) in [8] and 14.4% (inactive) in [9]. Also, the remaining activity in assay [10] was 112% (inactive). For the same compound, the fold change in assay [11] (setting [16]) was 0.835 (inactive) and 0.921 (inactive); in assay [11] (setting [17]) it was 0.937 and 0.744. Also, the cell count in assay [11] (setting [18]) was 7860 and 8160; in assay [11] (setting [19]) it was 9410 and 8850. Further, the z-score is 0.117 (inactive) in assay [12] (setting [20]), 0.179 in [12] (setting [21]) and -0.605 (inactive) in assay [13].
In the case of `CCOC(=O)c1cnc2c(cnn2CC)c1NN=C(C)C`, the parasite load remaining in assay [1] was 33.1% (inactive). Moreover, the viability in [1] came out at 68.5%. The nuclear beta-catenin stimulation was -1.1% (inactive) in assay [2] (at 10 µM) and 1.4% in assay [2] (stimulation, at 2 µM). Moreover, the insulin secretion stimulation in assay [3] was 5.8% (inactive). Besides, the viability decrease in [4] is -110% (inactive). The tube area decrease in assay [5] was -6% (inactive). In addition, the GLP1 secretion stimulation in assay [6] is 0.7% (inactive). Besides, the inhibition of viability in [7] was 29.6% (inactive). The viability decrease (inhibition) in assay [8] is 21.1% (inactive); in assay [9], 27.5% (inactive). The remaining activity in assay [10] was 115% (inactive). The fold change was 1 (inactive) and 0.89 (inactive) and 0.857 (inactive) in assay [11] (setting [16]); 1.06 and 0.8 and 1.84 in [11] (setting [17]). Moreover, the cell count in [11] (setting [18]) was 7810 and 7710 and 8880; in assay [11] (setting [19]) it was 7780 and 8670 and 10400. In addition, the z-score was 1.91 in assay [12] (setting [20]); 2.39 in assay [12] (setting [21]); 1.13 (inactive) and 2.63 (active) and 1.51 (inactive) in [13].
Consider `CN(C(=O)c1c(O)c2ccccc2n(C)c1=O)c1ccccc1`, for which the nuclear beta-catenin stimulation is 0.7% (inactive) in [2] (at 10 µM) and 0.9% in assay [2] (stimulation, at 2 µM). In addition, the insulin secretion stimulation in assay [3] was 4.4% (inactive). In assay [4], the viability decrease was 2.2% (inactive). Besides, the tube area decrease in [5] is -6.9% (inactive). Further, the GLP1 secretion stimulation in [6] was 0.6% (inactive). The inhibition of viability in assay [7] was -2.7% (inactive). The viability decrease (inhibition) in [8] was 1.1% (inactive); in [9], -45.2% (inactive). Moreover, the remaining activity in [10] was 121% (inactive). For the same compound, the result in [14] and in assay [15] was inactive. Moreover, the fold change in assay [11] (setting [16]) is 0.967 (inactive); in [11] (setting [17]) it was 0.749. In addition, the results for the cell count in [11] (setting [18]) and in assay [11] (setting [19]) were 8780 and 9070, respectively. Further, the z-score in [13] is -0.335 (inactive).

Source of the values: PubChem BioAssay.
